Assay results published in PubChem BioAssay AID1794845 (National Center for Advancing Translational Sciences (NCATS), 2023).
Fewer than 10 of roughly 6,900 compounds were called active. Calls follow the shape of the dose curve; as a rule, active = well fitted curve in the direction sought with a large enough effect; inconclusive = small, poorly fitted or top-dose-only effect, or another doubt; inactive = no such curve, though single readings can be large or run the other way. A selection follows.

Each compound was assayed against Metallo-beta-lactamase type 2 (Klebsiella pneumoniae) (UniProt C7C422) (assay: qHTS to identify inhibitors of the New Delhi Metallo-beta-lactamase (NDM): primary screen against the NCATS Gemini Collection). Details: NDM-1 enzyme, meropenem hydrolysis, absorbance 300 nm; series mostly up to 38.4 µM.
Metallo-beta-lactamase type 2 (Klebsiella pneumoniae), sequence (C7C422 whole entry, looked up): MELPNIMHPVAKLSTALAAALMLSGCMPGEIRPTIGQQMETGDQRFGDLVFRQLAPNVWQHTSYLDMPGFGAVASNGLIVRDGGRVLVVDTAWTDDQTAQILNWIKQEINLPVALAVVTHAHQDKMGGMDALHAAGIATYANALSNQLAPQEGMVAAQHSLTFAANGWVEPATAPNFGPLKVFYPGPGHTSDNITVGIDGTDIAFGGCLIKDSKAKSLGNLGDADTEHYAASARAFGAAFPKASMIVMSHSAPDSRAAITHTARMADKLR
From the text: Assay Submitter (PI): James Inglese Ph.D., Patricia Dranchak Ph.D., Mahesh Aitha Ph.D. Assay Development and Screening Technology Laboratory (ADST) National Center for Advancing Translational Sciences (NCATS), Rockville, MD National Institute of Health (NIH), Bethesda, Maryland The metallo-beta-lactamases (MBL) are a main antibiotic resistance mechanism evolved by bacteria. There is an urgent clinical need for MBL inhibitors to mitigate this growing threat. To support a machine-based learning study, qHTS has been used to experimentally test inhibitors identified by prediction tools.
PROTOCOL TABLE (as described by Inglese et al., 2007) SEQUENCE No. (e.g., 1, 2, 3, etc.); […] (e.g., enzyme, Incubation, Reagent, etc.); VALUE; DESCRIPTION 1; NDM-1; 4 uL of 3 nM enzyme [2 nM final] in 50 mM HEPES (pH 7.0), 1 uM […], 0.01% Tween20; Use BioRaptr to dispense into Aurora black, clear bottom low base 1536-well plates 2; Compounds; 23 nL; Use Pin Tool (Wako) to transfer DMSO control and library compounds in DMSO 3; Incubate; >30 min 4; Reagent; 2 uL of 150 uM meropenem [50 uM final] 5; Incubate; 30 min. 6; Detector; Absorbance at 300 nm (bandwidth = 5 nm, 25 flashes/well) on Tecan Infinity NOTES (numbers refer to sequence above) 1; Column 1 of each plate received assay buffer without enzyme and columns 2-48 received enzyme for a final assay concentration of 2 nM. 2; Control plate contained DMSO in columns 1, 2, 3, and 4. 3; Compound interaction with enzyme. 4; Meropenem substrate was prepared in the same assay buffer as step 1 for a final assay concentration of 50 uM and added to all wells across the assay plates. 5; Substrate interaction with enzyme, plateau phase of kinetics. 6; Default reader settings were applied for absorbance read at 300 nm, bandwidth = 5 nm, 25 flashes/well. References: Inglese J, Shamu CE, Guy RK. 2007. Reporting data from high-throughput screening of small-molecule libraries. Nat Chem Biol. doi:10.1038/nchembio0807-438 Yasgar A, Shinn P, Jadhav A, Auld D, Michael S, Zheng W, Austin CP, Inglese J, Simeonov A. 2008. Compound Management for Quantitative High-Throughput Screening. J Lab Autom 13:79 - 89. doi:10.1016/j.jala.2007.12.004

outcome, inactive:
CN1C(=O)[C@H]2CN(Cc3cn[nH]c3-c3cccs3)C[C@H]2C1=O
CCOCCn1c(=O)[nH]c2cc(C(=O)NCCn3cnnc3)ccc21
Cn1cnnc1-c1nn(C)c2c1CNCC2
COc1ccc(-c2nc(N3CCOCC3)cc3c2CN(Cc2ccccc2)C3=O)cn1
O=C(c1ccc(Cl)cc1)N1CCN(Cc2ccccc2-c2cccnc2)CC1
CCOCCn1nc(C)cc1C(=O)N[C@H]1[C@H]2CCO[C@H]2[C@@H]1N(C)C
CCn1c(CO)nnc1C1CC(NC(=O)c2[nH]c3ccc(OC)cc3c2C)C1 (configuration not stated)
O=C(NCCCc1ccccc1F)[C@@]12CNC[C@@H]1CN(Cc1ccccc1)C2
CCCNc1ccc2nncn2n1
COc1cc(OC)cc(-c2onc(C)c2C(=O)NCc2ccccc2C)c1
CS(=O)(=O)NC[C@H]1Cn2ccnc2CO1
Cc1noc(C)c1[S+](=O)([O-])N1CCc2nc(-c3ccccc3)nc(-c3ccc(Cl)cc3)c2C1
Cc1ccc2nc(C(NC(=O)C3CCN(CC(N)=O)CC3)C(C)C)[nH]c2c1 (configuration not stated)
COc1cc2c(cc1NS(C)(=O)=O)C(c1cccc3c1OCO3)CC(=O)N2 (configuration not stated)
Cn1cc(-c2ccc3c(n2)CN(Cc2ccc(F)cc2)C(=O)CO3)cn1
Cc1nn(-c2ccccc2)c(C)c1Cc1nc(C(C)C)no1
Cn1cncc1C(=O)N1CCC2(CC1)CNC(C(=O)O)C2 (configuration not stated)
COc1cccc(N2CCN(C(=O)c3noc(-c4ccc(C)cc4)n3)CC2)c1
CCc1c(C)nn(CCNC(=O)c2cc(S(N)(=O)=O)ccc2F)c1C
COc1cc(F)ccc1-c1nc(-c2c(C)noc2C)cc2cc(C)oc12
COCCCN(CCC(=O)NCc1ccc2c(c1)OCO2)C(=O)c1cc(C)oc1C
Cc1cnc(CCNS(=O)(=O)c2cccc(F)c2)n1C(C)C
Cc1cccnc1NCCNC(=O)c1ccc(S(N)(=O)=O)cc1
CCCN1CCC2(CCN([S+](=O)([O-])c3cccs3)CC2)Oc2ccccc21
Cc1ccc(C(=O)N2CCCC2C(=O)N2CCCC2c2nc3ccncc3[nH]2)cc1 (configuration not stated)
O=C(c1ccoc1)N1CCN(c2cc(C3CC3)ncn2)CC(O)C1 (configuration not stated)
Cc1n[nH]c(C)c1CNC(=O)C1CCN(c2cn[nH]c(=O)c2)C1 (configuration not stated)
COCCC1(NC(=O)C2CC2)CCN(C(=O)c2ccccn2)CC1
O=C1CC2(CCN(C(=O)c3ccccn3)C2)Nc2ccccc2N1 (configuration not stated)
O=C1Cc2c(-c3ccccc3OCc3ccccc3)n[nH]c2CN1Cc1ccccn1
CCCc1ccc2oc(C(=O)N(C)CCC3CCCCO3)c(C)c2c1 (configuration not stated)
O=C1NCCCc2[nH]c(-c3cnn(-c4ccc(F)cc4)c3)nc21
CCc1nc2c(c(-c3ccc(Cl)cc3)n1)CN(Cc1ccccn1)CC2
CCN1CCC(CC(=O)N2CCC(C3CCN(C(=O)NC)CC3)C2)CC1 (configuration not stated)
CN(C)S(=O)(=O)N1CCc2nn(C)c(=O)n2CC1
CC(=O)c1ccc(NC(=O)N[C@H]2CCN3C(=O)[C@@H](Cc4ccccc4)NC(=O)[C@H]23)cc1
CCn1ccc(C(=O)N2CC(c3nc(CCOCC4CC4)no3)C2)n1
NC(=O)[C@@H](Cc1ccccc1)NC(=O)[C@@H]1C[C@@H](NS(=O)(=O)c2cccs2)CCN1C(=O)CSCC(=O)O
COc1cccc(CCC(=O)N2CCC(OCC3CC3)C2)c1 (configuration not stated)
CN1C(=O)CC[C@]2(C(=O)NCc3ccco3)CCCC[C@@H]12
Cc1cn2nnc(C(=O)N3CCC(C(=O)Nc4cccc(F)c4)CC3)c2c(=O)[nH]1
COc1ccc(CN(C)C2CCCN(CCc3ccccc3)C2)c(OC)c1OC (configuration not stated)
CC(=O)N1CCC(OCCOc2ccccc2)CC1
CCOc1c(CN(C)C(=O)Cn2cccc(OC)c2=O)cccc1OC
Oc1ccccc1CN1CC(CNc2cccnc2)C2(C1)CN(c1ccccc1)C2 (configuration not stated)
O=C(CC1CCCC1)N1C[C@@H](CO)[C@@H]2Oc3ccc(Cl)cc3[C@@H]21
COC1CCOC2(CCN(C(=O)Cc3ccccc3)CC2)C1 (configuration not stated)
CCc1ccc(S(=O)(=O)N2c3ccccc3CC2c2nnc(C3CCOCC3)o2)cc1 (configuration not stated)
CC(C)(C)OC(=O)N1CC(NCc2cccc(F)c2F)C1
C1=C(c2nc(-c3ccncc3)cc3c2ccn3Cc2cccnc2)CCOC1
COC(=O)N1CCCCC1C(=O)N1CCC2(CC1)c1nc[nH]c1CCN2C (configuration not stated)
O=C(N1CCCCCC1CN1CCOCC1)C1(c2ccccc2)CC1 (configuration not stated)
CCC1CN(C(=O)c2ccc(NCc3cnn(CC)c3)nc2)CCN1C(C)C (configuration not stated)
N#CC1CCN(C(=O)C2CCN(C(=O)c3ccc(-c4cncnc4)cc3)CC2)CC1
CC(C)C(=O)N1CCC(NCCOc2ccccc2Cl)CC1
CC(C)N(Cc1nccn1C)C(=O)CC(c1ccccc1)c1ccccc1F (configuration not stated)
CCc1ccccc1NC(=O)N1C[C@@H](F)C[C@H]1C(=O)N1CCc2ccccc2C1
COCCOCc1nc(C2CCCN2C(=O)Nc2ccc(F)cc2F)no1 (configuration not stated)
COc1ccc(NC(=O)[C@@H]2C[C@H](c3ccc(F)cc3)N(Cc3ccccc3Cl)C2)cn1
CN(C)C(=O)N1CCC2(CC1)CC(c1cccc(C(F)(F)F)c1)=NO2
COC1CCOC2(CCN(C(=O)CCc3nc4ccccc4s3)CC2)C1 (configuration not stated)
Cc1cc(C)n(C2CCN(c3nccc(-c4ccccn4)n3)C2)n1 (configuration not stated)
CN(C)Cc1nnc(C2CC(NC(=O)Cc3c[nH]c(=O)n(C)c3=O)C2)n1C (configuration not stated)
O=C(C1CCCN1C(=O)Cc1ccc(F)cc1)N1CCC(N2CCOCC2=O)CC1 (configuration not stated)
O=C1CCC(C(=O)N2CCSCC2)CN1CCc1cccc(F)c1 (configuration not stated)
CCN(Cc1ccncc1)C(=O)c1coc(COc2cccc(C(F)(F)F)c2)n1
CCOC(=O)[C@H]1C[C@]2(CCCCNC2=O)N(C(=O)c2cccc(OC)c2)[C@H]1c1ccco1
